From PubChem BioAssay
The source made the active and inactive calls.

Tests used:
[1] = target: Albumin (Bos taurus) (UniProt P02769); assay: bovine serum albumin binders on microarray, profiling panel, artefact control for SMM control protein annotation, biochemical, small-molecule microarray, Alexa647 label, 635/667 nm fluorescence (AID 1118); conditions: BSA-A647 binding, fluorescence 635 nm, higher = more signal;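 note: score merges 667 nm emission intensity and signal-to-noise per printed compound spot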
[2] = small-molecule microarray binders of probe aXIP, primary screen, biochemical, NeuroSMM set, 635/667 nm fluorescence (AID 1119); conditions: higher = more signal, called active from +8 up or from −8 down;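 note: probe is the protein aXip251-270 applied at 1 µg/mL to compound-printed slides; binding of probe to printed compounds measured as 667 nm fluorescence plus signal to noise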
[3] = small-molecule binders of probe aNOTCH3, primary screen, biochemical, small-molecule microarray, 635/667 nm fluorescence (AID 1120); conditions: higher = more signal;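 note: probe is a biotin-tagged antibody raised against NOTCH3 rather than NOTCH3 protein; score merges spot fluorescence near 667 nm with spot signal to noise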
[4] = small-molecule binders of probe aNOTCH2, primary screen, biochemical, small-molecule microarray, 635/667 nm fluorescence (AID 1121); conditions: higher = more signal;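 note: score merges feature fluorescence read at 667 nm with its signal to noise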
[5] = target: Carbonic anhydrase 2 (Homo sapiens) (UniProt P00918); assay: CAII small-molecule binders, profiling panel, biochemical, small-molecule microarray, Alexa647-labelled CAII (AID 1122); conditions: CAII-A647 binding fluorescence, higher = more signal
[6] = COS7 lysate on small-molecule microarray, probe aHis, 635 nm (AID 1123); conditions: COS7 cell lysate, fluorescence, higher = more signal;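 note: z-score combines 667nm fluorescence intensity with signal-to-noise per printed compound spot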
[7] = compound binding in COS7 lysate, probe aLAP1, primary screen, cell lysate, small-molecule microarray (AID 1124); conditions: probe aLAP1, fluorescence, higher = more signal;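 note: lysate comes from COS7 cells expressing LAP1 and is applied at 0.3 µg/mL; score merges spot fluorescence near 667 nm with signal-to-noise over triplicate slides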
[8] = test system: Sam68 (KHDRBS1); assay: Sam68 small-molecule binders, primary screen, biochemical, small-molecule microarray, 635 nm fluorescence (AID 1125); conditions: small-molecule microarray binding, higher = more signal;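 note: score merges 667 nm channel intensity with signal to noise over triplicate slides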
[9] = test system: Chordin-like protein 2 (CHRDL2); assay: CHRDL2 small-molecule binders, primary screen, biochemical, small-molecule microarray, 635 nm fluorescence (AID 1126); conditions: small-molecule microarray binding, fluorescence 635 nm; higher = more signal;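 note: printed compound slides probed with Chrdl2 protein at 4 µg/mL for 1 h at 4 C; score merges 667 nm emission intensity with signal to noise over three replicate slides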
[10] = target: Concanavalin-A (Canavalia ensiformis) (UniProt P02866); assay: ConA small-molecule binders, primary screen, artefact control for SMM control protein annotation, biochemical, small-molecule microarray, Alexa647 label, 635 nm (AID 1127); conditions: ConA-A647 binding fluorescence, higher = more signal;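 note: z combines 667 nm emission intensity with signal-to-noise across three replicate slides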
Sequence of Concanavalin-A (Canavalia ensiformis) (P02866 whole entry, looked up): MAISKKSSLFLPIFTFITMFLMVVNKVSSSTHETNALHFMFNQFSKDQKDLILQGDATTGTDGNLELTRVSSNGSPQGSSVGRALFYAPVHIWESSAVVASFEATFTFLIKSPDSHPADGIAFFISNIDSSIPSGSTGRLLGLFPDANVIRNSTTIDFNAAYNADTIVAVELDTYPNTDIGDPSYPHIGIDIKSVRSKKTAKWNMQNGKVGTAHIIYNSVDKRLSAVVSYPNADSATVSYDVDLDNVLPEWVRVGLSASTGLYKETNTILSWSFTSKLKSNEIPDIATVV

Sequence of Albumin (Bos taurus) (P02769 whole entry, looked up): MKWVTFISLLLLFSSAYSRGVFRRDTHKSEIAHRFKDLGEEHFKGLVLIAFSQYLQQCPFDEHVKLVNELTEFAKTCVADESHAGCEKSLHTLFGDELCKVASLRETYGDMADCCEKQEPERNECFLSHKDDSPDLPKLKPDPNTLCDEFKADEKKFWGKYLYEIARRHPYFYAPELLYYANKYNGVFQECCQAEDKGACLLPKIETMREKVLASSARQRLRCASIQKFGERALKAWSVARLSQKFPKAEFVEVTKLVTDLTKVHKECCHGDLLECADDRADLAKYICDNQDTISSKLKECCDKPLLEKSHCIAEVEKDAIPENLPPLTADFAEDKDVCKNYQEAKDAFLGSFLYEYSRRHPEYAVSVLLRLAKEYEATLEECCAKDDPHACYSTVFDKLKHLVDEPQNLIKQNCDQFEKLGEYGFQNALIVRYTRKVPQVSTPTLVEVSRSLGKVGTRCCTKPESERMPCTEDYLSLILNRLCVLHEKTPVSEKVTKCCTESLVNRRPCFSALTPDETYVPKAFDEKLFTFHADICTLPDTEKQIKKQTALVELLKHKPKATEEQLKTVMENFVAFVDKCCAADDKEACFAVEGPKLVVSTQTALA

Row | SMILES | composite z-score [1] | composite Z-score [2] | composite z-score [3] | composite z-score [4] | composite z-score [5] | composite z-score [6] | composite z-score [7] | composite z-score [8] | composite z-score [9] | composite z-score [10]
1 | C=CCOC(=O)[C@H]1[C@@H]2C(=O)O[C@@H](c3ccccc3)[C@@H](c3ccccc3)N2[C@@H](c2ccc(OCCOC(=O)[C@@H]3C[C@@H]4C(=O)N[C@@H](CCCCN(C)C)C(=O)N4[C@@H]3c3ccc(O)cc3)cc2)[C@]12C(=O)Nc1ccc(I)cc12 | -0.342 | 0.711 (inactive) | -0.0111 | -0.18 | 0.574 | 1.66 | 0.278 | 1.3 | 1.24 | 1.15
2 | CN1C(=O)C2C=CC(C(O)C3=C[C@H]4C[C@@H](C3)C4(C)C)N(Nc3ccccc3)C2C1=O (stereo not given in full) | 0.566 | -0.636 (inactive) | 0.169 | -0.0712 | 0.645 | 1.75 | -0.678 | 1.31 | 0.307 | 0.782
3 | COC(=O)[C@@]1(Cc2ccc(F)cc2)[C@H]2c3cc(C(=O)N(C)C)n(Cc4ccc(S(C)(=O)=O)cc4)c3C[C@H]2CN1C(=O)c1ccccc1 | 0.653 | 0.542 (inactive) | -0.142 | 0.151 | 0.747 | 3.39 | 1.04 | -0.181 | -0.0016 | 0.518
4 | C[C@@H]1ON(c2cccc(C(=O)OC(C)(C)C)c2)[C@H](c2ccc(Br)cc2)[C@H]1C(=O)N1C(=O)OC[C@H]1Cc1ccccc1 | 0.0512 | 0.0724 (inactive) | 0.0325 | -0.0454 | 0.133 | 1.2 | 0.261 | 1.21 | 0.52 | 1.09
5 | O=C1OCCC=C[C@H]2OC34C=CCN(CCN5CCOCC5)C(=O)[C@H]3N(CCCCCCO)C(=O)[C@@H]4C12 (stereo not given in full) | -0.274 | 1 (inactive) | -0.274 | -0.167 | 0.844 | 0.1 | 0.133 | -0.614 | -0.592 | 0.0309
6 | [N-]=[N+]=NCc1ccccc1C[C@@]1(C(=O)NCC(O)CO)N=C(c2ccc(OCCCO)cc2)O[C@@H]1c1ccccc1N=[N+]=[N-] (stereo not given in full) | 0.987 | 1.26 (inactive) | 0.318 | -0.0814 | 0.69 | 3.14 | 0.791 | 1.31 | -0.655 | 1.1
7 | O=C1OCCC/C=C\[C@H]2OC34C=CCN(Cc5ccccc5)C(=O)[C@H]3N(CCCCCCO)C(=O)[C@@H]4C12 (stereo not given in full) | -0.449 | 0.986 (inactive) | -0.262 | -0.141 | 0.893 | -0.19 | 0.468 | 0.139 | -1.24 | -1.3
8 | C=CCC(OC(C)=O)[C@@H]1[C@@H](N(Cc2cccc3ccccc23)C(=O)c2ccc(-c3ccccc3)cc2)c2cc(OCCCO)ccc2N1C(=O)Cc1ccc(OC)cc1 (stereo not given in full) | 0.173 | -0.829 (inactive) | -0.0232 | -0.143 | 0.0745 | 0.0863 | -0.0691 | -0.0453 | -0.147 | 0.0866
9 | O=C(O)[C@@]1(CCS(=O)(=O)c2ccccc2)COC(c2ccc(OCCCO)cc2)=N1 | -0.344 | 0.714 (inactive) | -0.15 | -0.108 | 0.815 | 1.63 | 0.0237 | -0.39 | -0.724 | -0.0647
10 | CC(=O)NCCCC[C@@H]1NC(=O)[C@@H]2C[C@H](C(=O)NCCCCCCNC(=O)CS)[C@H](c3cccc(OCCO)c3)N2C1=O | -0.133 | 0.405 (inactive) | -0.0996 | -0.151 | 0.561 | 1.48 | 0.689 | 0.825 | 0.568 | 0.914
11 | COc1cc2c(cc1OC)CN(C(=O)[C@H]1[C@@H]3C(=O)O[C@@H](c4ccccc4)[C@@H](c4ccccc4)N3[C@@H](c3ccc(O)cc3)[C@]13C(=O)Nc1ccc(C#CCNC(N)=O)cc13)CC2 | -0.176 | -0.136 (inactive) | 0.0397 | -0.165 | 0.169 | 0.103 | 0.523 | -0.0579 | 0.702 | 0.212
12 | CC(C)(C)OC(=O)CC[C@]1(C(=O)O)N=C(c2ccc(OCCCO)cc2)O[C@H]1c1ccccc1N=[N+]=[N-] | 0.82 | 0.653 (inactive) | 0.786 | 0.473 | 0.838 | 2.95 | 0.781 | 0.889 | 0.0588 | 0.663
13 | CC1(C)[C@@H]2CC(C(O)C3C=CC4C(=O)N(c5ccccc5)C(=O)C4N3Nc3ccccc3)=C[C@H]1C2 (stereo not given in full) | 0.566 | -0.212 (inactive) | -0.0144 | 0.0127 | 0.408 | 1.61 | 0.322 | 0.031 | 0.684 | 0.566
14 | CN1C(=O)C2C=CC(C(O)c3ccc(I)cc3)N(N3CCCCC3)C2C1=O (stereo not given) | 0.999 | 0.891 (inactive) | 0.748 | 0.0196 | 0.608 | 2.85 | 0.879 | 1.32 | -0.119 | 1.15
15 | CCN(CC)c1ccc(N2CC=CC34O[C@@H]5/C=C\CCC(C)OC(=O)C5[C@H]3C(=O)N(C(CO)C(C)C)[C@@H]4C2=O)cc1 (stereo not given in full) | -0.451 | 0.211 (inactive) | -0.222 | -0.175 | 0.894 | 0.595 | -0.387 | 0.213 | -0.263 | -1.77
16 | C=CCNC(=O)[C@H]1[C@@H]2C(=O)O[C@@H](c3ccccc3)[C@@H](c3ccccc3)N2[C@@H](c2ccccc2OCCO)[C@]12C(=O)Nc1ccc(C#CC3=CCCCC3)cc12 | 0.039 | 1.86 (inactive) | 0.0942 | -0.148 | 0.0836 | 1.19 | 1.37 | 1.29 | 0.495 | 1.02
